Bioassay records: PubChem BioAssay, National Center for Advancing Translational Sciences (NCATS)
FMDV inh – foot and mouth disease virus antiviral activity. Potency, µM (highest dose often 57.9 µM), hits mostly inhibitors. FMDV antiviral cell-based qHTS. 410,000 tested, 1.2% active; calls by dose curve; tested in HEK293T cells; note: read-out not given here; nearly all actives have a fitted effect of over 45% in size
Shiga toxin inh – inhibitors of Shiga toxin in Vero cells; Vero cells, Shiga toxin protein synthesis inhibition reporter; inhibition, % at 38.7 µM; 290,000 tested, 9.2% active; AID 2315; in the data active = inhibition mostly above about 28%, no sharp cut-off; inactive = mostly below about 43%
HCV inhibitor – inhibitors of hepatitis C virus infection; AID 651820; Huh7.5.1 HCVcc-Cre infection, luciferase reporter, 44 h; 340,000 tested, 3.4% active; Potency, µM (doses to about 41.8 µM), usual class: inhibitors; active = well fitted inhibition curve with a large enough effect; inconclusive = small, poorly fitted or top-dose-only effect, or another doubt; inactive = no such curve, though single readings can be large or run the other way
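Seed cells (1,000/well) for 4 h; treat with compound and infect with HCVcc-Cre, moi about 0.5. Incubate 44 h, then detect luciferase activity.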
CHX counter – affects cycloheximide protein synthesis inhibition readout, counter-screen | cell reporter, cycloheximide protein synthesis inhibition counterscreen | max response, % | 300,000 tested, 12% active | AID 2314; in the data active = max response mostly above about 13%, no sharp cut-off; inactive = mostly below about 14%; note: read at 38.3 µM for the half of the compounds with a filed dose
MARV entry inh – Marburg virus entry inhibition; Marburg virus pseudotyped entry inhibition, cell reporter; Potency, µM (highest dose often 37.8 µM), actives largely listed as inhibitors; 300,000 tested, 1.8% active; AID 540276; calls by dose curve; tested in HEK293 cells
Lassa entry inh – blocks Lassa virus binding to or entry into cells. AID 540256. 300,000 tested, 1.2% active. Potency, µM (top dose mostly 37.9 µM), actives largely listed as inhibitors. Lassa virus pseudotype entry inhibition, cell reporter; calls by dose curve; tested in HEK293 cells; note: nearly all actives have a fitted effect of over 50% in size
Hits are given with their value; – = inactive; ? = inconclusive; · = not tested or not shown; ! = repeats disagree. This is a sample that favours compounds with a hit; in the whole collection about 13% have one here.

SMILES	FMDV inh	Shiga toxin inh	HCV inhibitor	CHX counter	MARV entry inh	Lassa entry inh
Brc1ccc(-c2nnc(SCCC3OCCCO3)o2)cc1	–	59.4	–	41.6	–	–
N#C/C(=C\c1ccc(-c2nc3ccccc3s2)o1)C(N)=O	–	50.2	–	38.5	–	?
O=Cc1ccc(OCc2ccc3c(c2)OCO3)cc1	–	·	–	35	·	·
COC(=O)c1c(-c2cccc3ccccc23)csc1NC(=O)Cc1ccc(OC)c(OC)c1	?	–	5.6µM	–	?	11µM
O=c1[nH]n2c(C(F)(F)F)cc(C3CC3)nc2c1N=Nc1ccccc1	–	–	–	–	–	–
Cc1oc(C(=O)Nc2ccc(O)cc2)cc1COc1ccccc1	–	38	?	16	?	20µM
CC12CCC3C(CCC4C/C(=N/O)CCC43C)C1CCC2O (centres undefined)	–	–	?	–	–	–
Cc1ccc(-c2nc(NCCCN(C)C)c3ccccc3n2)cc1	–	·	·	·	·	·
CNC(=O)Nc1ccccc1F	–	–	–	–	–	–
CCC(=O)Nc1ccc2nc(C3CC3)n(Cc3ccccc3)c(=O)c2c1	–	–	?	–	–	?
CCN(c1cccc(C(F)(F)F)c1)S(=O)(=O)c1ccc2c(c1)CCN2C(C)=O	?	–	?	–	?	18µM
COc1ccc(/C=N/N2C(=O)C3C4C=CC(C4)C3C2=O)cc1[N+](=O)[O-] (centres undefined)	–	–	–	–	–	?
O=C(Cn1nnc(-c2ccccc2NC(=O)c2ccco2)n1)NC1CCCCC1	–	–	–	–	–	–
C#CCNC(=O)C1=C[C@H](c2ccccc2)C[C@H](OCCCCO)O1	–	–	–	–	·	·
N#Cc1ccc(C(=O)Nc2nnc(-c3cccs3)o2)cc1	–	–	?	–	·	·
CC(C)(C)n1nnnc1C(c1ccncc1)N1CCN(C2CCCCC2)CC1 (centres undefined)	·	–	–	–	–	–
C=C(Cl)COc1ccc2c(CC)cc(=O)oc2c1	·	–	8.91µM	–	–	–
COc1ccc(Cl)cc1C(=O)O/N=C(\N)c1ccncc1	–	57.1	22.4µM	–	–	–
Cc1ccc(/C([O-])=C(/C(=S)NCc2ccco2)[n+]2ccccc2)cc1	·	–	·	–	·	·
COC(=O)Cn1cnc2c(cnn2-c2ccc(C)cc2)c1=O	–	69	–	48	·	·
O=C(N/N=C/c1ccccc1O)C(=O)Nc1ccccn1	–	77	–	24	–	–
Cc1ccc(C(=O)COC(=O)Cc2ccccc2)cc1	–	77.2	–	46.4	?	–
CO/N=C(/CS(=O)Cc1ccc(Cl)cc1)c1ccc(Cl)cc1 (centres undefined)	·	–	–	–	–	?
O=C(Nc1ccc2cccnc2c1)c1ccc(Br)cc1	–	·	–	24	·	·
Cc1cc(C(=O)COC(=O)c2nn(C)c(=O)c3ccccc23)c(C)n1C	–	·	–	·	–	–
SMILES	FMDV inh	Shiga toxin inh	HCV inhibitor	CHX counter	MARV entry inh	Lassa entry inh
O=C(Nc1ccc(F)cc1F)c1cccc(C(=O)Nc2ccc(F)cc2F)n1	–	–	–	–	–	–
CCc1nnc(NC(=O)c2ccc(S(=O)(=O)N(C)c3ccccc3)cc2)o1	–	–	7.1µM	–	?	?
CCN(Cc1ccccc1)C(=O)/C=C/c1ccccc1[N+](=O)[O-]	–	–	–	–	–	–
O=C(Nc1ccc2c(c1)C(=O)OC2)c1ccc(F)cc1F	–	34.9	–	26.5	–	?
O=C(NC1CCCC1)C(C1CC1)n1c(C2CCCC2)nc2ccccc21 (centres undefined)	–	·	·	·	·	·
COc1ccccc1C1/C(=C(/O)c2ccccc2)C(=O)C(=O)N1CC(C)O (centres undefined)	–	–	–	–	–	–
CN(C)/C=N/c1ncc(C(=O)c2ccc(Cl)cc2)s1	–	58	–	43	–	–
CC(C)(C)c1ccc(OC(=O)N2CCOCC2)cc1	–	69.1	–	45.0	·	·
CCOC(=O)c1sc(-c2ccccc2)cc1NC(=O)Nc1ccccc1	–	–	10µM	–	?	–
CC(=O)Nc1ccc(NC(=O)C/C(C)=N/NC(=O)C(=O)Nc2ccc(C)c(Cl)c2)cc1	–	–	–	–	–	–
CCCSc1cc(N2CCCC2)nc(-c2ccccc2)n1	–	–	–	–	–	–
Cc1cccc(OCC(=O)Nc2c(C(=O)Nc3ccc(F)cc3)oc3ccccc23)c1	–	·	·	·	–	–
CC1=NC(=O)C(N=Nc2cccc(C(=O)O)c2)N1c1ccccc1 (centres undefined)	8.9µM	104	–	35	2.6µM	2.3µM
O=C(Cc1cccs1)N/N=C/C(Cl)=C/c1ccccc1	–	118	–	31	?	–
c1ccc2c(c1)nc(NCc1ccc3c(c1)OCO3)n2CCN1CCOCC1	–	–	–	–	–	–
O=C(OCC(=O)N1CCN(c2ccccc2)CC1)c1cnc(Cl)c(Cl)c1	·	–	·	–	·	·
CCC(C)Nc1nc(N)c([N+](=O)[O-])c(Nc2cc(OC)ccc2OC)n1 (centres undefined)	?	–	?	–	?	?
O=C(NNC(=O)C1CC=CCC1C(=O)O)c1cccs1 (centres undefined)	–	–	–	–	–	–
COc1ccc(-c2sc3ccccc3c2C#CCO)cc1	–	–	28µM	–	·	·
Nc1c(S(=O)(=O)c2cccs2)c2nc3ccccc3nc2n1CCc1ccccc1	·	–	·	–	–	·
CCN(CC)CCCNc1nc(N)c([N+](=O)[O-])c(NCCO)n1	–	–	–	–	·	·
O=c1cc(-c2ccccc2)nc(SCc2ccccc2)[nH]1	–	–	–	–	–	–
O=c1c2ccccc2cnn1-c1nc2ccccc2[nH]1	1.78µM	–	–	–	0.291µM	0.326µM
CCOc1cccc(NCc2cc3c(C(C)(C)C)nn(-c4ccccc4)c3[nH]c2=O)c1	·	–	12.6µM	–	?	–
CC(C)c1nnc(N2C(=O)C(O)=C(C(=O)c3cccs3)C2c2ccccc2)s1 (centres undefined)	–	55	–	21	·	·
C/C=C(\C)C(=O)N[C@@H](c1ccccc1)[C@@H](O)C(=O)O[C@H]1C[C@@]2(O)[C@@H](OC(=O)c3ccccc3)C3[C@](C)(C(=O)[C@H](OC(C)=O)C(=C1C)C2(C)C)[C@@H](O)C[C@H]1OC[C@@]31OC(C)=O (some centres undefined)	–	–	–	–	·	·
COc1ccccc1N(C(=O)CCl)c1cn(C(C)=O)c2ccccc12	18µM	–	?	–	·	·
Cc1cc(C)cc(NC(=O)Nc2cccnc2)c1	–	–	?	–	–	–
Cc1cc(NCCCn2ccnc2)n2nc(-c3ccc(F)cc3)cc2n1	·	29.2	?	20.3	–	?
